# Data published in PubChem BioAssay (Tox21).
# Unmarked numbers belong to inactive results. Where a call stands in place of a potency, no number is given. Calls of active or inactive are those of the source. The call rests on the fitted dose curve.
# Target: Gonadotropin-releasing hormone receptor (Homo sapiens) (UniProt P30968)
# Assay: Human gonadotropin-releasing hormone receptor (GnRHR) small molecule agonists, calcium flux assay in GnRHR-HEK293 cells (AID 1920063); further: nearly all actives have a fitted effect of over 35% in size
# Settings: calcium flux fluorescence, agonist mode; series mostly up to 57.6 µM
# Text: National Center for Advancing Translational Sciences [NCATS]
# Division of Preclinical Innovation [DPI]
# U.S. Environmental Protection Agency [EPA]
# National Institutes of Environmental Health Sciences [NIEHS]
# National Toxicology Program [NTP]
# U.S. Food and Drug Administration [FDA]
# Gonadotropin-releasing hormone receptor (GnRHR) is a G-protein-coupled receptor (GPCR) and acts (through phospholipase C) to increase intracellular inositol trisphosphate and then release intracellular calcium stores. Cell-based GnRHR-Hek293 calcium influx assay is using HEK293 cells that have been genetically engineered to express the human GnRHR, which activity can be measured by calcium signaling. A compound/drug can activate (agonist) GnRHR that can be monitored by levels of intracellular calcium.
# GnRHR-HEK293 cells developed by Codex Corp contain human GnRHR reporter gene, which was stably integrated into HEK 293 cells. The compound activation can be detected by fluorescence intensity via calcium flux assay. This cell line has been used to screen the Tox21 10K compound library to identify GnRHR agonists.
# GnRHR-Hek293 cells were dispensed at 1500cells/4uL/well in 1536-well black wall/clear bottom plates using a multidrop dispenser. After the assay plates were incubated at a 37 C/5% CO2 incubator for 18 hours, 4 uL of Calcium Dye Solution was added to each well. The plates were incubated at 37 C for 1 hour. For agonist mode, 23 nL of compounds dissolved in DMSO, positive controls or DMSO only was transferred to the assay plate by a pin tool station. The fluorescence intensity in the plates was measured using FDSS 7000EX kinetic plate reader with a filter set of Ex/Em=480/540 for 3 min at 1 sec intervals. Each test compound was measured at 15 concentrations and in triplicates.
# Potency means the concentration at half of the fitted maximal effect.
# Chain of Gonadotropin-releasing hormone receptor (Homo sapiens) (P30968 whole entry, looked up): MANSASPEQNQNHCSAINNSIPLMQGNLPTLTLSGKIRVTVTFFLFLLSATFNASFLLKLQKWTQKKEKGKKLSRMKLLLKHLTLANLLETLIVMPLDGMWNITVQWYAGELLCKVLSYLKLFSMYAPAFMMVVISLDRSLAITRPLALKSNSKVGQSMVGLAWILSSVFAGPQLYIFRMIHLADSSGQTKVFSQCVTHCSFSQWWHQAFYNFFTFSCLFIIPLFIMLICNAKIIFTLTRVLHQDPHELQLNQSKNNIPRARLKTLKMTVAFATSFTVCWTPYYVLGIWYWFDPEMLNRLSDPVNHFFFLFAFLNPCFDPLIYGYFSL
SMILES,Potency,activity change
CCOC(=O)C(Cl)C(C)=O (stereo not given),inactive,–
CC(C)C(=O)Cl,inactive,–
ClSC(Cl)(Cl)Cl,inactive,–
COP(=S)(OC)Oc1ccc([N+](=O)[O-])c(C)c1,inactive,–
ClCCCCl,inactive,–
CCOc1nc(C(Cl)(Cl)Cl)ns1,inactive,–
CC(C)[C@]12CC(=O)[C@H](C)[C@H]1C2,inactive,–
OC(Cc1ccccc1Cl)(Cn1[nH]cnc1=S)C1(Cl)CC1 (stereo not given),inactive,–
Clc1c(Cl)c(Cl)c(Cl)c(Cl)c1Cl,–,"-0.0134% [at 5.22 µM, stronger effect = higher value]"
CCSC(=O)Cl,inactive,–
CCC1(c2ccccc2)C(=O)N=C(O)NC1=O (stereo not given),inactive,–
CC1(C)CN=C(NN=C(/C=C/c2ccc(C(F)(F)F)cc2)/C=C/c2ccc(C(F)(F)F)cc2)NC1,inactive,–
C=CCOC(=O)C(C)(C)OC(=O)c1cc(-n2c(=O)cc(C(F)(F)F)n(C)c2=O)ccc1Cl,inactive,–
c1ccc2c(c1)CCNC2,inactive,–
CCC1(c2ccccc2)C(=O)N(COC)C(=O)N(COC)C1=O,inactive,–
CC(=O)[C@H]1CC[C@H]2[C@@H]3CC[C@H]4C[C@H](O)CC[C@]4(C)[C@H]3C(=O)C[C@]12C,inactive,–
COP(=O)(OC)SCn1c(=O)oc2cc(Cl)cnc21,inactive,–
CCOC(=O)c1cn2nc(OP(=S)(OCC)OCC)cc2nc1C,inactive,–
C=CCN1CC[C@]23c4c5ccc(O)c4O[C@H]2C(=O)CC[C@@]3(O)[C@H]1C5,inactive,–
CCOP(=S)(OCC)SCn1nnc2ccccc2c1=O,inactive,–

SMILES,Potency,activity change
ClC(Br)Br,inactive,–
O=C1OC(=O)C2C1C1(Cl)C(Cl)=C(Cl)C2(Cl)C1(Cl)Cl (stereo not given),inactive,–
C[C@H]1CC[C@@H]2[C@@H](C)[C@H]3[C@H](C[C@H]4[C@@H]5CC=C6CC(O[C@@H]7O[C@H](CO)[C@H](O)[C@H](O[C@@H]8O[C@H](CO)[C@@H](O)[C@H](O)[C@H]8O)[C@H]7O[C@H]7O[C@@H](C)[C@H](O)[C@@H](O)[C@H]7O)CC[C@]6(C)[C@H]5CC[C@]34C)N2C1 (stereo not given in full),10.1 µM (active),–
NCCc1cc(O)c(O)cc1O,inactive,–
Cc1cc(C(F)(C(F)(F)F)C(F)(F)F)ccc1NC(=O)c1cccc(I)c1C(=O)NC(C)(C)CS(C)(=O)=O,inactive,–
CCOP(=O)(Sc1ccccc1)Sc1ccccc1,inactive,–
O=P(O)(O)c1ccccc1,inactive,–
O=[N+]([O-])c1ccc2ccc3cccc4ccc1c2c34,inactive,–
COCc1cnc(C2=NC(C)(C(C)C)C(=O)N2)c(C(=O)O)c1 (stereo not given),inactive,–
S=C=Nc1cccc2ccccc12,inactive,–
CCC1(c2cccc(O)c2)CCCCN(C)C1 (stereo not given),inactive,–
C=CC(=O)NCNC(=O)C=C,inactive,–
CCOP(=S)(OCC)Oc1cc(Cl)c(Br)cc1Cl,inactive,–
C=CC(=O)N(C)C,inactive,–
O=C(CCl)Nc1ccccc1,inactive,–
CCOP(=S)(OCC)Oc1ncn(-c2ccccc2)n1,inactive,–
[Cl][Sn]([Cl])([Cl])[Cl],inactive,–
ClC1=C(Cl)[C@]2(Cl)[C@@H]3[C@@H]4C[C@@H]([C@H]5O[C@@H]45)[C@@H]3[C@@]1(Cl)C2(Cl)Cl,7.76 µM (active),–
COC1=CC(=O)O[C@@H](/C=C/c2ccc3c(c2)OCO3)C1,inactive,–
C[N+]1(C)[C@@H]2CC[C@H]1CC(OC(=O)C(CO)c1ccccc1)C2 (stereo not given in full),inactive,–
